In the library only some 2.9% were active in any assay of this set; here they are far more common.
PfHsp90 yeast 2 = reduces growth (ATP signal) of yeast expressing P. falciparum Hsp90; actives 0.32% (n = 310,000); S. cerevisiae expressing PfHsp90, BacTiter-Glo ATP, 48 h; yeast lacking PDR1 and PDR3 efflux regulators; inhibition, % at 9.4 µM;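 active = every replicate shows inhibition above about 80%, whatever the replicate mean, limit read from the data; inconclusive = mean inhibition reaches the set limit but some replicate falls short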;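 also: 0% = DMSO neutral controls and 100% = 20 µM radicicol positive controls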
Wnt act = activators of Wnt/beta-catenin signaling; actives 1.2% (n = 300,000); Wnt/beta-catenin reporter cell assay, activator, plate reader; activation, % at 9.35 µM; in the data active = activation above about 30%, passing the limit was not always enough; inconclusive = no clear call, values can overlap the other calls;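 also: 0% = neutral control wells and 100% = positive control wells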
TRPM1 prom inh = reduces MITF-dependent TRPM1 promoter luciferase signal; actives 0.83% (n = 330,000); inhibition, % at 12.5 µM; SK-MEL-5 TRPM1 promoter luciferase, 24 h;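 active = mean inhibition across replicates of 60% or more, whatever share of single replicates reaches that level; inconclusive = some that reach 60%, reason not given; inactive = mean inhibition across replicates below 60%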
MITF TRPM1 HTS = MITF TRPM1 promoter activation in melanoma cells. SK-MEL-5 TRPM1-promoter luciferase, 24 h; % of positive control, neutral wells = 0. activation, % at 12.5 µM. actives 0.75% (n = 300,000);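 active = mean activation of at least 80% with every replicate also reaching 80%; inconclusive = mean reaches 80% but some replicate falls short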;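 also: 0% = neutral control wells and 100% = parthenolide positive control wells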
NSD2 HMT inh = NSD2 (human) methyltransferase inhibition; actives 0.54% (n = 310,000); NSD2 peptide methylation, AlphaScreen, 120 min; inhibition, % at 12.5 µM; AID 743445; in the data active = inhibition above about 50%
Target sequence (O96028 whole entry, looked up): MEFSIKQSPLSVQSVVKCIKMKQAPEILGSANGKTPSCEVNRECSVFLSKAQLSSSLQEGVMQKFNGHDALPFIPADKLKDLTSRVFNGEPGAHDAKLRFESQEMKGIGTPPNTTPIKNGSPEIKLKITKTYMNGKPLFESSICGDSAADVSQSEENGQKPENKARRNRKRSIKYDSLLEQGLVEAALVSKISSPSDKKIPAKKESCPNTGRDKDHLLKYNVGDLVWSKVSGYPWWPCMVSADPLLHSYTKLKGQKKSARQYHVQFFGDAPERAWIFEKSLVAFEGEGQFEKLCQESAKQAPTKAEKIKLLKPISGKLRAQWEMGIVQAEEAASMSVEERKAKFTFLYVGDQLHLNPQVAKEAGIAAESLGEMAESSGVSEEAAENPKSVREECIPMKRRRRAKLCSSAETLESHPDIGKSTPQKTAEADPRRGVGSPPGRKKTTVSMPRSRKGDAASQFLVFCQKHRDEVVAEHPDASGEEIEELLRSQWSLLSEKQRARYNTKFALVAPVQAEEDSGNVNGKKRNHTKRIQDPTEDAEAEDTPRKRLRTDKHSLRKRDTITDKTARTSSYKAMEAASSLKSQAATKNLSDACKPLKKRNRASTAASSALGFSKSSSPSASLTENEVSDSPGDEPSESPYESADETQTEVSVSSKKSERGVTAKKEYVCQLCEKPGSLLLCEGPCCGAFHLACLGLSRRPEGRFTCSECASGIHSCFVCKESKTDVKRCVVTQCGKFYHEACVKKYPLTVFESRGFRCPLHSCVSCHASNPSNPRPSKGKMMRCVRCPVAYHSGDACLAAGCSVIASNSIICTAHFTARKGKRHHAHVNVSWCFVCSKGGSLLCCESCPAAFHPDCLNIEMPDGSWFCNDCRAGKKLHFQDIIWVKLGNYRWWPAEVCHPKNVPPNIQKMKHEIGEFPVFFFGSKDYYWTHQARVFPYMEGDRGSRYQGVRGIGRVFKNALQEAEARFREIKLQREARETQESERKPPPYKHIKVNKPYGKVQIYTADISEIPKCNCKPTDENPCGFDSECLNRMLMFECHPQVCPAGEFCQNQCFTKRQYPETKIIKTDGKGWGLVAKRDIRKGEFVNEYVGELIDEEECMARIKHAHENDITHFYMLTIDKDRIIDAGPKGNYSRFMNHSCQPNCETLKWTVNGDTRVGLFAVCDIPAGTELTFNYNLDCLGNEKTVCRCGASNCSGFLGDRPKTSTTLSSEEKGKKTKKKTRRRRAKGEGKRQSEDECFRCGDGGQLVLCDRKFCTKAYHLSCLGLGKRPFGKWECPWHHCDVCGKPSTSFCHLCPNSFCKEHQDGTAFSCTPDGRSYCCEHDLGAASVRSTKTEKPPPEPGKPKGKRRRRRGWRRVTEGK
N-glyco inh = blocks N-linked glycosylation in D54 reporter cells | AID 588692 | actives 0.23% (n = 360,000) | reporter increase, % at 12.5 µM | D54 ERlucT glycosylation luciferase reporter, 24 h; percent of 100 nM tunicamycin response;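 active = mean luciferase reporter signal, scaled so untreated is 0 and the glycosylation-blocking control 100, at or above a set limit in every replicate; inconclusive = mean reaches the limit but not every replicate does; inactive = mean below the limit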;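 also: luciferase carries N-glycosylation sites so blocking glycosylation raises the light; 0% = median of neutral control wells and 100% = median of 100 nM tunicamycin wells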
* = called active by the depositor; ? = inconclusive; · = no result given.

SMILES	PfHsp90 yeast 2	Wnt act	TRPM1 prom inh	MITF TRPM1 HTS	NSD2 HMT inh	N-glyco inh
O=C(Nc1nccs1)c1ccc(-c2ccc(Cl)cc2Cl)o1	-8	-1	-4	8	-2	1
COC(=O)c1cc2c(c3c4cc(F)ccc4n(S(=O)(=O)c4ccccc4)c13)C(=O)N(Cc1ccc(C(F)(F)F)cc1)C2	·	-1	·	·	·	·
Oc1ccccc1/C=N/Nc1ccccc1	17	4	-61	70	12	1
CCCCCc1cc(=O)oc2c(C(CCN3CCCC(C)C3)c3ccc(OC)cc3)c(OC)cc(OC)c12 (stereo not given)	5	-25	47	-44	·	-5
COC(=O)Nc1ccc(Cc2ccncc2)cc1	17	1	-13	12	-3	-2
Cc1nc2cc(C(=O)N3CCN(C(=O)OCc4ccccc4)CC3)ccc2n1C1CCCC1	·	·	·	·	4	·
COc1cc(/C=N/Nc2nc(C)nc3c2cnn3-c2ccccc2)ccc1O	-6	0	3	5	1	3
O=C(NNC(=O)c1cccs1)c1ccc(Cl)nc1	·	9	-2	6	24	1
COCCn1c(/C=C/c2ccccc2)nc2ccccc21	·	13	-98	97*	-8	-7
COc1ccc(NC(=O)CSc2nc(C)cs2)c([N+](=O)[O-])c1	6	46*	-23	21	0	0
COc1ccc2nc(C)cc(Nc3ccc(N4CCN(C)CC4)cc3)c2c1	-4	-2	97*	-96	13	67*
CC(=NNC(=S)N1CCC1)c1ccccn1	107*	-3	69*	·	1	-7
Cc1cccc(C(=O)O/N=C(\N)c2ccc(Cl)cc2)c1	0	44*	-28	27	-2	-1
C[C@H](c1ccccc1)N1C[C@@H](COCc2ccccc2)Oc2cccc(N3CCCC3)c2S1(=O)=O	·	-3	·	·	·	·
NC(=O)C1=C[C@H](C2CCCCC2)C[C@H](OCc2ccc(CO)cc2)O1	·	?	-102	107*	·	-11
CCC(C)N(C(=O)CSc1nnc(-c2cc(OC)c(OC)c(OC)c2)o1)C(C)CC (stereo not given)	·	·	·	·	-3	·
CC1=NC(=O)C(N=Nc2ccccc2)N1c1ccccc1 (stereo not given)	-35	·	-16	17	1	2
Cc1ccc(Nc2cc(C)nn2-c2nc(C)cc(=O)[nH]2)cc1	105*	·	98*	-98	·	-18
C[C@@H]1CN(c2ccc(N3CCNC[C@H]3C)cc2C#N)CCN1Cc1ccccc1	·	-6	·	·	·	·
O=C(CCC(=O)Nc1ccccc1Cl)NNC(=O)NC1CCCCC1	10	2	-4	6	-2	2
C/C(=N\NC(=O)COc1ccccc1-c1ccccc1)c1ccccn1	·	-1	84*	-83	30	-14
CCCCS(=O)(=O)N1CCCc2nc(-c3ccc(OC)cc3)ccc21	·	-2	·	·	·	·
Cc1ccc(C2=NN(C(=O)CCl)C(c3cccs3)C2)o1 (stereo not given)	-8	-2	73*	-74	4	0
COc1ccc(-c2cn3cccc(C)c3n2)cc1Br	3	35*	-49	50	-1	-2
Cc1cc(NS(=O)(=O)c2ccc(NC(=O)CSc3nnc(-c4cnccn4)n3-c3ccccc3)cc2)nc(C)n1	·	·	·	·	-2	·
SMILES	PfHsp90 yeast 2	Wnt act	TRPM1 prom inh	MITF TRPM1 HTS	NSD2 HMT inh	N-glyco inh
COC(=O)[C@@H]1C[C@@]2(Br)c3ccccc3N(S(=O)(=O)c3ccccc3)[C@H]2N1C(=O)OC	4	-3	12	-11	·	0
CCOC(=O)c1c(C)[nH]c(C(=O)COC(=O)C2CC2)c1C	·	-23	-83	86*	0	-1
CCOC(=O)C(C)S(=O)(=O)c1ccc(C(F)(F)F)cn1 (stereo not given)	53	·	5	-7	-2	-1
O=C(Nc1cccnc1)c1ccc([N+](=O)[O-])o1	8	9	36	-35	-3	18
Nc1ccccc1SC1CC(=O)N(c2ccc3c(c2)OCCO3)C1=O (stereo not given)	1	35*	-60	·	0	-1
O=C(Nc1ccc(N2CCOCC2)cc1N1CCOCC1)c1ccc([N+](=O)[O-])cc1	-7	·	14	-13	0	2
O=C1c2ccccc2NC(c2cccc(Cl)c2)N1N=C1CCCCCC1 (stereo not given)	24	?	-91	92*	-3	-2
COc1ccc(C(=O)Nc2ccc3c(c2)nc2n3CCSC2)cc1	·	49*	-41	·	-2	-2
CCNS(=O)(=O)c1ccc2nc(NC(=O)/C=C/c3cc(OC)c(OC)c(OC)c3)sc2c1	1	50*	4	2	-3	0
COc1cc2ccc(-c3ccc4ccccc4n3)cc2cc1OC	·	50*	·	·	-1	0
COc1ccc(Cn2cnc3c(N)c(C)c(C)cc32)cc1	-40	-2	16	-15	3	0
CC(=O)Nc1ccc(OCc2cccc([N+](=O)[O-])c2)cc1	-18	59*	-7	6	-2	-1
CC(C)N1CCC2(CC1)Oc1ccc(Br)cc1C1CC(c3cccnc3)=NN12 (stereo not given)	9	2	7	·	11	0
CCOC(=O)Nc1ccc2c(c1)C(=NO)c1ccccc1-2	8	55*	-46	41	-2	-3
CC(=O)c1sc(NC(=O)c2ccc(C)c(C)c2)nc1C	15	16	-62	64	-2	-9
S=c1sc2c(Cl)ncnc2n1-c1ccccc1	24	-9	70*	-68	14	-12
COc1cc(NC(=O)C2CCCN(S(=O)(=O)c3cc(OC)ccc3OC)C2)cc(OC)c1 (stereo not given)	·	·	·	·	-2	·
O=C(/C=C(\Nc1cccc(Cl)c1)c1ccccc1)c1ccccc1	·	26	·	·	·	·
Cc1ccc(Nc2ncccc2C(N)=O)cc1[N+](=O)[O-]	-6	70*	-91	91*	9	0
CCc1cccc(Nc2cc(C)n(-c3cccc(CC)c3)c(=O)c2)c1	·	6	·	·	·	·
COC(=O)c1c[nH]c2c1-c1cc(C(=O)OCc3ccccc3)n(S(=O)(=O)c3ccc(C)cc3)c1C(=O)C2=O	14	-5	112*	·	5	-17
Cc1ccc(N2CN(CCC3=CCCCC3)CNC2=S)cc1	-10	49*	1	·	4	1
CCOC(=O)C1CCCN(C(=O)/C=C/c2ccc(Cl)cc2)C1 (stereo not given)	25	9	5	-7	-1	1
O=C(N/N=C/c1ccc([N+](=O)[O-])s1)c1cccc(Br)c1	35	·	82*	-82	0	·
COc1ccc(C2CC(=O)c3ccccc3O2)cc1 (stereo not given)	-27	43*	-110	126*	·	-1
COCc1cc(C)nc2sc(C(=O)Nc3nccs3)c(N)c12	26	6	·	·	·	1
Cc1cccn2c(=O)nc(SCC(=O)NCCc3ccccc3)nc12	-2	·	3	-4	·	0

High-throughput results: PubChem, Broad Institute
